Reference: PubChem BioAssay (NCATS)
Records with an inconclusive call do not appear. Activity calls are given as the source filed them. Calls follow the shape of the dose curve; as a rule, active = well fitted curve in the direction sought with a large enough effect; inconclusive = small, poorly fitted or top-dose-only effect, or another doubt; inactive = no such curve, though single readings can be large; an effect the other way counts as inactive or inconclusive.

Columns and labels:
[1] = Confirmatory screen GU Rhodamine qHTS for Zika virus inhibitors qHTS (AID 1347157); settings: purified enzyme assay, Rhodamine110 substrate fluorescence, 15 min; series mostly up to 114 µM; also: nearly all actives have a fitted effect of over 70% in size; also: potency is read from the fitted curve at half-maximal effect
Summary of the method: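 Compounds, tested up to 114 microM, were incubated for 15 minutes with 25 nM unlinked NS2B-NS3 protease at pH 8.0. Cleavage of 1.5 microM Rhodamine110 substrate was then followed by fluorescence for 15 minutes.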

[2] = system: Zika virus NS2B-NS3 protease (unlinked complex); assay: Primary screen GU Rhodamine qHTS for Zika virus inhibitors: Unlinked NS2B-NS3 protease assay (AID 1347159); settings: Recombinant ZIKV NS2B-NS3 protease, Rhodamine110 substrate fluorescence; series mostly up to 107 µM; also: nearly all actives have a fitted effect of over 60% in size; also: potency is read from the fitted curve at half-maximal effect
Summary of the method: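 Buffer 10 mM Tris-HCl pH 8.0, 0.01% Tween 20. Unlinked protease 25 nM; compound preincubation 15 min, RT, protected from light. Substrate Rhod110, 1.5 microM; ~15% conversion in 15 min.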

[3] = system: Zika virus NS2B-NS3 protease (linked construct); assay: Primary screen NINDS Rhodamine qHTS for Zika virus inhibitors (AID 1347160); settings: purified NS2B-NS3 protease, Rhodamine110 substrate fluorescence; series mostly up to 57.1 µM; also: nearly all actives have a fitted effect of over 55% in size; also: potency is read from the fitted curve at half-maximal effect
Summary of the method: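 Aprotinin served as in-plate control. Conditions: 25 nM linked NS2B-NS3, pH 8.0 Tris buffer, titrated compounds, 15 min preincubation and 15 min reaction with 1.5 microM Rhod110 substrate at room temperature.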

[4] = Confirmatory screen NINDS Rhodamine qHTS for Zika virus inhibitors (AID 1347161); settings: purified enzyme assay, Rhodamine110 substrate fluorescence, 15 min; series mostly up to 114 µM; also: nearly all actives have a fitted effect of over 60% in size; also: potency is read from the fitted curve at half-maximal effect
Summary of the method: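 Percent inhibition, normalized to uninhibited and enzyme-free controls, is fitted to a 4-parameter Hill equation. Fluorescence change comes from a 15-min cleavage of 1.5 microM bis-peptide Rhodamine110 substrate by 25 nM linked NS2B-NS3 at room temperature.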

[5] = Tertiary RLuc qRT-PCR qHTS assay for Zika virus inhibitors (AID 1347169); settings: infected Vero cells, reporter luminescence, 48-72 h; series mostly up to 45.9 µM; also: nearly all actives have a fitted effect of over 55% in size; also: potency is read from the fitted curve at half-maximal effect
Summary of the method: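 Vero cells (1,000/well) infected with recombinant ZIKV-RLuc (Cambodian) at MOI 1-2 after compound addition, 48-72 hrs at 37 degrees C. Live-cell Renilla luciferase substrate added; luminescence read after 1-1.5 hrs.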

[6] = HepG2 cells viability qHTS for Zika virus inhibitors (AID 1347168); settings: Zika counter-screen; series mostly up to 45.9 µM
Summary of the method: (§1)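 qHTS titration; 24-48 h compound exposure, 37 degrees C/5% CO2; DMEM, 4% FBS; CellTiter Glo ATP luminescence.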

[7] = Vero cells viability qHTS for Zika virus inhibitors (AID 1347167); settings: cytotoxicity counter-screen (Zika); series mostly up to 45.9 µM
Summary of the method: as §1

[8] = ZIKV-mCherry secondary qHTS for Zika virus inhibitors (AID 1347158); settings: Vero cells, ZIKV-mCherry infection imaging, 48-72 h; series mostly up to 49.2 µM; also: top concentration of the series differs between compounds
Summary of the method: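 This orthogonal imaging screen measured ZIKV-mCherry infection of Vero cells exposed to compound, MOI 1, 48-72 h. Percent infection came from segmented nuclei scored mCherry-positive above 3 SD of negative controls.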

COc1cc(C(=O)O)ccc1NC(=O)C1NC(CC(C)(C)C)C(C#N)(c2ccc(Cl)cc2F)C1c1cccc(Cl)c1F (stereo unspecified)
Potency [1]: 4.41 µM (active)
Potency [2]: 2.51 µM (active)
Potency [3]: inactive
Potency [4]: 4.94 µM (active)
Potency [5]: 9.3 µM (active)

C=C1/C(=C/C=C2\CCC[C@]3(C)[C@@H]([C@H](C)/C=C/[C@@H](C)C(C)C)CC[C@@H]23)C[C@@H](O)C[C@@H]1O
Potency [1]: 49.4 µM (active)
Potency [2]: 31.6 µM (active)
Potency [3]: inactive
Potency [4]: 49.4 µM (active)
Potency [5]: 3.3 µM (active)

CCCCCc1ccc(/C=C/C(=O)Nc2cc(Cl)ccc2C(=O)O)cc1
Potency [1]: 1.75 µM (active)
Potency [3]: 2 µM (active)
Potency [4]: 1.75 µM (active)
outcome [6]: inactive

CC(=O)[C@H]1CC[C@H]2[C@@H]3CC=C4C[C@@H](OS(=O)(=O)O)CC[C@]4(C)[C@H]3CC[C@]12C
Potency [2]: 17.8 µM (active)

Cc1cc(OCCCS(C)(=O)=O)cc(C)c1-c1cccc(COc2ccc(C3=CC(=O)NS3=O)cc2)c1 (stereo unspecified)
Potency [2]: 3.55 µM (active)

O=C(O)c1ccc(S(=O)(=O)N(Cc2ccc(OC(F)(F)F)cc2)c2ncc(C(F)(F)F)cc2Cl)cc1
Potency [1]: 3.93 µM (active)
Potency [2]: 4.47 µM (active)
Potency [3]: 4.47 µM (active)
Potency [4]: 3.93 µM (active)
outcome [7]: inactive
outcome [6]: inactive
Potency [5]: 18.6 µM (active)

COc1ccc(-c2ccccc2)cc1NS(=O)(=O)c1cc(Cl)cc(Cl)c1O
Potency [1]: 1.21 µM (active)
Potency [2]: 1.41 µM (active)
Potency [3]: 1.58 µM (active)
Potency [4]: 1.71 µM (active)
outcome [7]: inactive
outcome [6]: inactive

O=C(Nc1cc(C(F)(F)F)cc(C(F)(F)F)c1)c1cnc(Cl)nc1C(F)(F)F
Potency [1]: 24.8 µM (active)
Potency [2]: 15.8 µM (active)
Potency [3]: inactive
Potency [4]: 44.1 µM (active)

CC(C)C[C@H](CO)Nc1nc(S[C@@H](C)c2ccccc2)nc2nc(N)sc12
Potency [1]: 55.5 µM (active)
Potency [2]: inactive

CC1=C(C(=O)OC2CCCCC2)C(c2ccc([N+](=O)[O-])cc2)C2=C(CC(C)(C)CC2=O)N1 (stereo unspecified)
Potency [1]: inactive
Potency [2]: inactive
Potency [3]: 31.6 µM (active)
Potency [4]: inactive
Potency [5]: inactive

C[C@H]1CO[C@@H]2Cn3cc(C(=O)NCc4ccc(F)cc4F)c(=O)c(O)c3C(=O)N12
Potency [1]: inactive
Potency [2]: 35.5 µM (active)
Potency [3]: inactive
Potency [4]: inactive
Potency [5]: inactive

CC(=O)C1=C(O)C=C2Oc3c(C(C)=O)c(O)c(C)c(O)c3[C@]2(C)C1=O
Potency [2]: 31.6 µM (active)

CCCCCCCOc1cc2c(cc1/C(C)=C/c1ccc(C(=O)O)cc1)C(C)(C)CCS2(=O)=O
Potency [1]: 1.97 µM (active)
Potency [2]: 1.78 µM (active)
Potency [3]: 2.51 µM (active)
Potency [4]: 1.97 µM (active)
outcome [7]: inactive
outcome [6]: inactive
Potency [5]: 2.94 µM (active)

COc1ccc2cc(-c3cc(-c4cc(Cl)cc(Cl)c4)nn3C(C)c3ccc(C(=O)NCCC(=O)O)cc3)ccc2c1 (stereo unspecified)
Potency [1]: 5.55 µM (active)
Potency [2]: 2.24 µM (active)
Potency [3]: inactive
Potency [4]: 4.94 µM (active)
Potency [5]: inactive

Oc1cccc(-c2c3nc(c(-c4cccc(O)c4)c4ccc([nH]4)c(-c4cccc(O)c4)c4nc(c(-c5cccc(O)c5)c5ccc2[nH]5)CC4)C=C3)c1
Potency [1]: 22.4 µM (active)
Potency [8]: inactive
Potency [4]: 20 µM (active)

CC(C)(C)Sc1c(CC(C)(C)C(=O)O)n(Cc2ccc(Cl)cc2)c2ccc(OCc3ccc4ccccc4n3)cc12
Potency [1]: 3.93 µM (active)
Potency [2]: 2.82 µM (active)
Potency [3]: 4.47 µM (active)
Potency [4]: 3.93 µM (active)
outcome [7]: inactive
outcome [6]: inactive
Potency [5]: 11.7 µM (active)

CCC(C)/C=C(C)/C=C/C1=CC2=CC(=O)C3(C)OC(C)(O)C(C(=O)OC)C3C2=CO1 (stereo unspecified)
Potency [1]: 19.2 µM (active)
Potency [3]: inactive
Potency [4]: 21.5 µM (active)
Potency [5]: inactive

O=C(Nc1ccc(-c2ccc(Cl)c(Cl)c2)cc1)C1=C(O)c2ccccc2S(=O)(=O)N1
Potency [1]: 2.48 µM (active)
Potency [2]: 2.82 µM (active)
Potency [3]: 3.98 µM (active)
Potency [4]: 2.48 µM (active)
outcome [7]: inactive
outcome [6]: inactive
Potency [5]: 26.2 µM (active)

O=C(O)c1ccc(N2C(=O)/C(=C/c3ccc(-c4ccc([N+](=O)[O-])cc4)o3)C=C2c2ccccc2)cc1
Potency [1]: 1.56 µM (active)
Potency [8]: inactive
Potency [3]: 1.78 µM (active)
Potency [4]: 1.75 µM (active)
outcome [7]: inactive
outcome [6]: inactive

CC#C[C@@H](CC(=O)O)c1ccc(OCc2cccc(-c3ccc(C(F)(F)F)cc3)c2)cc1
Potency [1]: 0.698 µM (active)
Potency [4]: 0.987 µM (active)
outcome [7]: inactive
outcome [6]: inactive

CC#C[C@@H](CC(=O)O)c1ccc(OCc2ccc(CN3CCC4(C=Cc5ccccc54)CC3)s2)cc1
Potency [1]: 2.78 µM (active)
Potency [8]: inactive
Potency [2]: 3.16 µM (active)
Potency [3]: 5.62 µM (active)
Potency [4]: 3.5 µM (active)
outcome [7]: inactive
outcome [6]: inactive
